Bioassay records (PubChem BioAssay)
HT1080 IDH1KD tx: HT-1080 IDH1 knockdown cell toxicity (counter line). HT-1080 IDH1 knockdown viability, ATP luminescence, 48 h. Potency, µM (series often up to 46.1 µM), inactives show top-dose activity, negative = toxicity, most hits filed as cytotoxic. 2% of 360,000 active. AID 686971;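 further: 0% = DMSO wells and -100% = cell-free medium wells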
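In this qHTS, HT-1080 cells depleted of IDH1 are exposed for 48 h at 37 °C to compound titrations. Toxicity is scored from CellTiter-Glo luminescence, with DMSO as full viability and medium alone as none.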
KB-3-1 tox: kills parental KB-3-1 adenocarcinoma cells; 1.4% of 400,000 active; AID 1347075; KB-3-1 viability, CellTiter-Glo ATP luminescence, 72 h; Potency, µM (highest dose often 46.1 µM), actives largely listed as cytotoxic; further: on the % scale 0 is the no-effect control and ±100 the full control effect; nearly all actives have a fitted effect of over 60% in size
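Cells are dispensed, compounds pinned in, plates held at 37 °C for 72 h, then CellTiter-Glo is added and luminescence read after 10 minutes. Cell line: parental KB-3-1 in phenol-red-free DMEM, 10% FBS.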
SW480 rerep: inducers of DNA re-replication in SW480 colon cancer cells; SW480 DNA re-replication, Hoechst DNA content imaging, 48 h; Potency, µM (doses to about 46.1 µM), for the others: at the top dose re-replication activation, most hits filed as activators; 1.8% of 340,000 active; further: % of control where 0% means no effect; nearly all actives have a fitted effect of over 55% in size
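250 cells/well; 23 nL cpd via pin tool; 48 hr, 37 C, 5% CO2; Hoechst 40 min; imager read of total nuclear intensity, ex 405/em 500-530 nm.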
KB-V1 cytotox: kills drug-selected multidrug resistant KB-V1 cells | KB-V1 MDR cells viability, CellTiter-Glo, 72 h | Potency, µM (series often up to 46.1 µM), hits mostly cytotoxic | 3.4% of 400,000 active | AID 1347076; further: on the % scale 0 is the no-effect control and ±100 the full control effect; nearly all actives have a fitted effect of over 60% in size
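qHTS viability screen in drug-selected KB-V1 MDR cells: 72 h compound treatment at 37 degrees C, ATP luminescence end point.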
HT1080NT lethal: kills 2HG-producing HT-1080-NT fibrosarcoma cells. HT-1080-NT fibrosarcoma viability, CellTiter-Glo ATP luminescence, 48 h. Potency, µM (doses to about 46.1 µM), without a hit: at the top dose activity, negative = less viability, usual class: cytotoxic. 1.6% of 360,000 active;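 further: NT is the 2HG producing partner of a matched IDH1 knockdown line; 0% = DMSO-treated cells and -100% = media-only wells without cells; nearly all actives have a fitted effect of over 55% in size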
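HT-1080-NT; 750 cells/well; 5% FBS RPMI; 48 h compound, 37 degrees C; CellTiter-Glo luminescence; curve fitting and curve-class assignment.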
MCF10A rerep: induces DNA re-replication in MCF 10a normal breast cells. AID 624296. Potency, µM (titrated, usually from 46.1 µM), without a hit: top-dose activity, positive = re-replication, actives largely listed as activators. 2.9% of 350,000 active. MCF 10A DNA re-replication, Hoechst nuclear intensity, 48 h; further: % of control where 0% means no effect; nearly all actives have a fitted effect of over 50% in size
The depositor's hits bear a star; ! = not active in a repeat; [ ] = remark or other dose. Only some compounds are listed: those with a hit (about 8% of all), similar ones and a draw of the others. The call rests on the fitted dose curve; in most records, active means well fitted curve in the direction sought with a large enough effect; inconclusive means small, poorly fitted or top-dose-only effect, or another doubt; inactive means no such curve, though single readings can be large; an effect the other way counts as inactive or inconclusive. Potency means the concentration at half of the fitted maximal effect.

`CCCN(CCC)C1=CC(=[N+]2CCCC2)CC(C)(C)C1` gave HT1080 IDH1KD tx 2.31µM*, KB-3-1 tox 2.59µM*, SW480 rerep -3.8%, KB-V1 cytotox inactive, HT1080NT lethal 2.06µM* and MCF10A rerep -0.8%.
CCOCCc1nnc(N)s1 was read as HT1080 IDH1KD tx 17.8%, KB-3-1 tox inactive, SW480 rerep 14.6µM*, KB-V1 cytotox inactive, HT1080NT lethal 15.0% and MCF10A rerep 8.2µM*.
`CCOc1ccc2c(c1)C(=O)C(=O)N2CC1COc2ccccc2O1` (stereo not drawn) gave HT1080 IDH1KD tx 9.3%, KB-3-1 tox 13µM*, SW480 rerep 8.2µM*, KB-V1 cytotox inactive, HT1080NT lethal -0.5% and MCF10A rerep inconclusive.
For O=C(COc1ccccc1)Nc1nnc(-c2ccccc2)o1 the results were HT1080 IDH1KD tx -11.0%, KB-3-1 tox inactive, SW480 rerep 8.4%, KB-V1 cytotox inactive, HT1080NT lethal -13.8% and MCF10A rerep 14.3%.
Screening COc1ccc(N2CC(NS(=O)(=O)c3cccs3)CC2=O)cc1OC (stereo not drawn) returned HT1080 IDH1KD tx 3.7%, KB-3-1 tox inactive, SW480 rerep -378.8%, KB-V1 cytotox inactive, HT1080NT lethal 9.1% and MCF10A rerep -0.4%.
For CC1CCCCC1NS(=O)(=O)CCNC(=O)c1ccccc1 (stereo not drawn) the results were HT1080 IDH1KD tx -2.9%, KB-3-1 tox inactive, SW480 rerep -3.3%, KB-V1 cytotox 20.6µM*, HT1080NT lethal -3.9% and MCF10A rerep -8.6%.
`Cc1ccc(C)c(S(=O)(=O)NCC(c2ccc(N(C)C)cc2)N2CCOCC2)c1` (stereo not drawn) gave KB-3-1 tox inactive and KB-V1 cytotox inactive.
For COc1ccccc1NC(=O)c1oc2ccccc2c1NC(=O)C1CC1 the results were HT1080 IDH1KD tx inconclusive, KB-3-1 tox inconclusive, SW480 rerep -9.8%, KB-V1 cytotox inactive, HT1080NT lethal -29.9% and MCF10A rerep inconclusive.
Screening CCCCCOc1ccc(CSc2n[nH]c(C)n2)cc1 returned HT1080 IDH1KD tx -52.7%, KB-3-1 tox inactive, SW480 rerep -3.6%, KB-V1 cytotox inactive, HT1080NT lethal -24.1% and MCF10A rerep 22.8%.
For COc1ccc(C)cc1-n1nnnc1SCc1cc(=O)n2cc(C)ccc2n1 the results were HT1080 IDH1KD tx -15.9%, KB-3-1 tox inconclusive, SW480 rerep 7.9%, KB-V1 cytotox 7.31µM*, HT1080NT lethal -1.6% and MCF10A rerep inconclusive.
For Cn1cnc([N+](=O)[O-])c1S(=O)(=O)Oc1cccc2ccccc12 the results were HT1080 IDH1KD tx 2.59µM*, KB-3-1 tox inconclusive, SW480 rerep 6.51µM*, KB-V1 cytotox inconclusive, HT1080NT lethal 1.16µM* and MCF10A rerep 5.8µM*.
`CN(C)S(=O)(=O)c1ccc2c(c1)N(CC(=O)N1CCCCC1)CCS2` gave KB-3-1 tox inactive and KB-V1 cytotox inconclusive.
Screening O=C(/C=C\c1ccco1)Nc1nc(-c2ccccc2)cs1 returned HT1080 IDH1KD tx 11.9%, KB-3-1 tox inactive, SW480 rerep -14.0%, KB-V1 cytotox inconclusive, HT1080NT lethal 10.3% and MCF10A rerep inconclusive.
For CC(C)(C)n1nnnc1C(c1ccc(C#N)cc1)N1CCCC2(CCCCC2)C1 (stereo not drawn) the results were HT1080 IDH1KD tx 1.6%, KB-3-1 tox inactive, SW480 rerep 2.9%, KB-V1 cytotox inactive, HT1080NT lethal 7.8% and MCF10A rerep -8.8%.
`Cc1ccc(S(=O)(=O)Nc2ccc(Nc3nccn4c(-c5ccc6ccccc6c5)cnc34)cc2)cc1` gave HT1080 IDH1KD tx -0.5%, KB-3-1 tox inactive, KB-V1 cytotox 11.6µM* and HT1080NT lethal -24.0%.
For CCC(C)N(C(=O)CSc1nc(-c2cccs2)nc2ccccc12)C1CCS(=O)(=O)C1 (stereo not drawn) the results were HT1080 IDH1KD tx inconclusive, KB-3-1 tox inactive, SW480 rerep inconclusive, KB-V1 cytotox 1.46µM*, HT1080NT lethal -23.2% and MCF10A rerep inconclusive.
